The text below walks through data of the supplement of paper PMC10849652.

Holding throughout (assay): log2 fold change, soluble protein after heating vs DMSO (PISA); higher = thermal stabilisation; K562 lysate, 10 uM; active = over 0.2 and 3.5 SD of the protein, either way, in both replicates (recomputed)
Compound in one experiment: C#Cc1cccc(Nc2ncnc3cc(OCCOC)c(OCCOC)cc23)c1 [erlotinib]
In a few lines: (§1)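 Pellets of K562 cells were dounce-homogenised in PBS pH 7.4 with 1 mM MgCl2, and the crude extract was held at 1 mg/mL protein for a 30 min treatment with 10 μM compound. Aliquots were heated for 3 min over 48°C-58°C and pooled before NP-40 was added to 0.5% at 4°C. The supernatant from 21,000xg for 90 min was quantified by TMTpro 16plex LC-MS/MS with channel sums equalised. Values are reported from duplicates as log-two fold change in thermal stability relative to solvent controls.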

Compound in experiment [1]: C/C(=N\NC(=O)C1=CC(=CC=C1)S(=O)(=O)N2CCOCC2)/C3=C(C=CC(=C3)Cl)O
In a few lines: as §1

Compound in experiment [2]: C1=CC(=CC=C1C2=NC3=C(N2)C=C(C=C3)C(=O)N)OC4=CC=C(C=C4)Cl
In short, it runs like this:
as §1

Compound in experiment [3]: C1=CC2=C(C=CC(=C2)/C=C\3/C(=O)NC(=NCC4=CC=CS4)S3)N=C1
In a few lines: as §1

Compound in experiment [4]: C1=CC2=NC=CN=C2C=C1/C=C/3\C(=O)NC(=O)S3
In short, it runs like this: as §1

Compound in experiment [5]: C1=CC=C(C=C1)C2=NC(=C(N2)C3=CC=NC=C3)C4=CC(=C(C=C4)Cl)O
In a few lines: as §1

Compound in experiment [6]: C1=CC=C2C(=C1)C3=NNC4=CC=CC(=C43)C2=O
In a few lines:
as §1

Compound in experiment [7]: C1CCN(C1)C(=O)NC2=CC=CC(=C2)NC3=NC=C(C(=N3)NCCC4=CN=CN4)Br
In a few lines: as §1

Compound in experiment [8]: C1CN(CCC1(CC2=CC=C(C=C2)Cl)N)C3=NC=NC4=C3C=CN4
In short, it runs like this: as §1

Compound in a further experiment: C1COCCN1CCN2C3=CC=CC=C3N=C2NC(=O)C4=CC(=CC=C4)[N+](=O)[O-] [IRAK-1-4 Inhibitor I]
In a few lines:
as §1

Compound in another experiment: C=CC(=O)N1CCC[C@@H](n2nc(-c3ccc(Oc4ccccc4)cc3)c3c(N)ncnc32)C1 [ibrutinib]
In a few lines:
as §1

Compound in experiment [9]: CC(=O)c1cnc2ccc(-c3cc(Cl)c(O)c(Cl)c3)nc2c1N[C@H]1CC[C@H](CN(C)C)CC1
In a few lines:
as §1

Compound in the next experiment: CC(C)(C)Cn1c(N)nc2ccc(-c3[nH]c(C(C)(C)C)nc3-c3ccc(F)cc3)nc21 [ralimetinib]
In short, it runs like this: as §1

Compound in experiment [10]: CC(C)(O)CC(=O)NCCn1ccc2ncnc(Nc3ccc(Oc4cccc(C(F)(F)F)c4)c(Cl)c3)c21
In short, it runs like this: as §1

Compound in experiment [11]: CC(C)C1=C2N=C(C=C(N2N=C1)NCC3=CC=CC=C3)NCCCCCCN
In a few lines: as §1

Compound in experiment [12]: CC1=C(C(CC(=O)N1)C2=CC=C(C=C2)C(F)(F)F)C(=O)NC3=C(C=C4C(=C3)C=NN4)F
In short, it runs like this: as §1

Compound in experiment [13]: CC1=C(C2=C(C=C1)C(=O)C3=CC=CC=C3N2CCCN)C
In a few lines:
as §1

Compound in experiment [14]: CC1=C(C=C(C=C1)NC(=O)C2=CC(=CC=C2)C(C)(C)C#N)NC3=CC4=C(C=C3)N=CN(C4=O)C
In short, it runs like this: as §1

Compound in experiment [15]: CC1=C(C=C(C=C1)NC(=O)C2=CC(=CC=C2)N(C)C)NC(=O)C3=CC=C(C=C3)O
In short, it runs like this:
as §1

Compound in experiment [16]: CC1=CC=C(C=C1)SC2=C3C=C(SC3=CN=C2)C(=O)N
In a few lines: as §1

Of roughly 8,800 targets only a part is listed; those with a hit were picked by preference. About 0.5% of all pairs of compound and target were hits. Values without a mark were called inactive.

Sequence of UniProt Q9H4L5 (Q9H4L5 whole entry, looked up): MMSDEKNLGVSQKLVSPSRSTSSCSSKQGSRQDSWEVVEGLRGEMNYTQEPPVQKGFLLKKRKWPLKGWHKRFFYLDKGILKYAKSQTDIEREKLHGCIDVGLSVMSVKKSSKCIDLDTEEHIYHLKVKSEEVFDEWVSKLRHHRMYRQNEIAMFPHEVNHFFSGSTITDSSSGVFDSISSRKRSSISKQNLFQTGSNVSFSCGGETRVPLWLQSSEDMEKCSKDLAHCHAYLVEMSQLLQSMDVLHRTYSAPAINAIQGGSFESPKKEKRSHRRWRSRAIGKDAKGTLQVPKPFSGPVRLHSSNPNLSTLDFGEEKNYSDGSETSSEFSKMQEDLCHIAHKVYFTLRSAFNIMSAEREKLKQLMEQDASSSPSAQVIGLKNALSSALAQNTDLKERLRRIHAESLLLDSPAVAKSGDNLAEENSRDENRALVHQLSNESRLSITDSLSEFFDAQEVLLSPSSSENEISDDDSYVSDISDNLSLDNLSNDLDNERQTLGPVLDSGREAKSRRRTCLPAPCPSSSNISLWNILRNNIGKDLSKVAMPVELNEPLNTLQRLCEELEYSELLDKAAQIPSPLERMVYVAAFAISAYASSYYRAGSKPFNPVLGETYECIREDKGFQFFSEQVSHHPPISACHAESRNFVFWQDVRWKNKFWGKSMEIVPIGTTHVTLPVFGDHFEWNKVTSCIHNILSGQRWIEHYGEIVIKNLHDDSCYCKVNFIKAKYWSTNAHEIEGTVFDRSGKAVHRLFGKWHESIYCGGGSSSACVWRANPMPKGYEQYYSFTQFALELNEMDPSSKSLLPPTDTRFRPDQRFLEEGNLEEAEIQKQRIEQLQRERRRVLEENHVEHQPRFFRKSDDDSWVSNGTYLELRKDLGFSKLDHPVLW
Sequence of UniProt O00159 (O00159 whole entry, looked up): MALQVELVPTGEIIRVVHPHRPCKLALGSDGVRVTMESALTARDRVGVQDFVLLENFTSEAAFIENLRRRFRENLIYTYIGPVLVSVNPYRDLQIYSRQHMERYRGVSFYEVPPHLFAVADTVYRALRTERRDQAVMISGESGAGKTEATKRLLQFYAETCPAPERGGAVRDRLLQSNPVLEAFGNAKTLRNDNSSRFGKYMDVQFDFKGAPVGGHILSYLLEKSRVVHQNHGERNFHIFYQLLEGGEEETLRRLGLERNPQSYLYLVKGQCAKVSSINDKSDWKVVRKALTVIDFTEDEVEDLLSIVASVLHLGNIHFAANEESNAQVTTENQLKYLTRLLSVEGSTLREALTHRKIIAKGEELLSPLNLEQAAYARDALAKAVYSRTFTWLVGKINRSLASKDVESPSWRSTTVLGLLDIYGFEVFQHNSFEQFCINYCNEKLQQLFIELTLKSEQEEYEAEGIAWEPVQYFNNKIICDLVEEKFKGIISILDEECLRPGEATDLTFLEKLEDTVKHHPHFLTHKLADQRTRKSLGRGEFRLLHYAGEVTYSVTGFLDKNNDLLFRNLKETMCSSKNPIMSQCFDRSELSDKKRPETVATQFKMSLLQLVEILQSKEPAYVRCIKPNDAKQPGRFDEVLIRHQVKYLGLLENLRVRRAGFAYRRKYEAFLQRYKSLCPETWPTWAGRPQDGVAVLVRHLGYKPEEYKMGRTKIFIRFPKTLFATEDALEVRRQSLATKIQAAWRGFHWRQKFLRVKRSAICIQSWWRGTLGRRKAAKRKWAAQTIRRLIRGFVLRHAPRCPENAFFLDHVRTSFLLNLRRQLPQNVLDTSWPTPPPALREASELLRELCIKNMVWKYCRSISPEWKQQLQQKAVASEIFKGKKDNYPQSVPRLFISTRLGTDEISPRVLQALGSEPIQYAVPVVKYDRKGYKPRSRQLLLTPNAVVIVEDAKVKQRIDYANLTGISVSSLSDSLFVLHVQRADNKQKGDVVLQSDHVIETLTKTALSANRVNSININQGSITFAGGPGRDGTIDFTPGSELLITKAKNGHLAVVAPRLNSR
Sequence of UniProt Q9Y5A7 (Q9Y5A7 whole entry, looked up): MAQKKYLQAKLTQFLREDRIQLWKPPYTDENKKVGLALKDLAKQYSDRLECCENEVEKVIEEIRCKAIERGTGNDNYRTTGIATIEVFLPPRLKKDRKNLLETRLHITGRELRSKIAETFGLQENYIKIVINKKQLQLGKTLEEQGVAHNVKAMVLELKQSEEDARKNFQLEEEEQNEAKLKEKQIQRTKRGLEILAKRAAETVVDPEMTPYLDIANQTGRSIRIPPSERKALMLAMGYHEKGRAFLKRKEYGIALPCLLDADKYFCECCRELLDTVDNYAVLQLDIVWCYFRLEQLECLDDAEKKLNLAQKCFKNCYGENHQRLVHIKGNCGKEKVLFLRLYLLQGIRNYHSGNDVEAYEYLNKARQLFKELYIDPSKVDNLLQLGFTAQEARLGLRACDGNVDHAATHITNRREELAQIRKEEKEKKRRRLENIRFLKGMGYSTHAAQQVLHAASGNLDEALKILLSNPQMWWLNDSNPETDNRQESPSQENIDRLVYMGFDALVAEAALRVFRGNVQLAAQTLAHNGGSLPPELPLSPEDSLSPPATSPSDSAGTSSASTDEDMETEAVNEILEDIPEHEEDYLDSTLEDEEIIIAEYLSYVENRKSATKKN
Sequence of UniProt Q13153 (Q13153 whole entry, looked up): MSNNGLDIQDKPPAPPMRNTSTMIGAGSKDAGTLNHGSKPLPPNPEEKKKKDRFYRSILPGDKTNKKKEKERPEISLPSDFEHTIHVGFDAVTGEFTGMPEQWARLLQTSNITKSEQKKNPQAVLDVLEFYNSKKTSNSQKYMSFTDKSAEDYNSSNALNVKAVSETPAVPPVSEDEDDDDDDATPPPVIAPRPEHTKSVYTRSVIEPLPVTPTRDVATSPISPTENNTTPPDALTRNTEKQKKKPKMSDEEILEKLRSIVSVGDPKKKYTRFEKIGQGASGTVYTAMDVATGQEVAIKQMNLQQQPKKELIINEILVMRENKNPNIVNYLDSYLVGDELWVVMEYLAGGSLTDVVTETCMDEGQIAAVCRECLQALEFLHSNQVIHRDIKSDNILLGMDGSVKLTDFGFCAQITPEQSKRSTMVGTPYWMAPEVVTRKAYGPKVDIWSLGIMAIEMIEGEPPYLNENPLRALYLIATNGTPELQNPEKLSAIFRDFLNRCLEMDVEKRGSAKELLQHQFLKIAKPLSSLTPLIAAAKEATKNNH
Sequence of UniProt P42695 (P42695 whole entry, looked up): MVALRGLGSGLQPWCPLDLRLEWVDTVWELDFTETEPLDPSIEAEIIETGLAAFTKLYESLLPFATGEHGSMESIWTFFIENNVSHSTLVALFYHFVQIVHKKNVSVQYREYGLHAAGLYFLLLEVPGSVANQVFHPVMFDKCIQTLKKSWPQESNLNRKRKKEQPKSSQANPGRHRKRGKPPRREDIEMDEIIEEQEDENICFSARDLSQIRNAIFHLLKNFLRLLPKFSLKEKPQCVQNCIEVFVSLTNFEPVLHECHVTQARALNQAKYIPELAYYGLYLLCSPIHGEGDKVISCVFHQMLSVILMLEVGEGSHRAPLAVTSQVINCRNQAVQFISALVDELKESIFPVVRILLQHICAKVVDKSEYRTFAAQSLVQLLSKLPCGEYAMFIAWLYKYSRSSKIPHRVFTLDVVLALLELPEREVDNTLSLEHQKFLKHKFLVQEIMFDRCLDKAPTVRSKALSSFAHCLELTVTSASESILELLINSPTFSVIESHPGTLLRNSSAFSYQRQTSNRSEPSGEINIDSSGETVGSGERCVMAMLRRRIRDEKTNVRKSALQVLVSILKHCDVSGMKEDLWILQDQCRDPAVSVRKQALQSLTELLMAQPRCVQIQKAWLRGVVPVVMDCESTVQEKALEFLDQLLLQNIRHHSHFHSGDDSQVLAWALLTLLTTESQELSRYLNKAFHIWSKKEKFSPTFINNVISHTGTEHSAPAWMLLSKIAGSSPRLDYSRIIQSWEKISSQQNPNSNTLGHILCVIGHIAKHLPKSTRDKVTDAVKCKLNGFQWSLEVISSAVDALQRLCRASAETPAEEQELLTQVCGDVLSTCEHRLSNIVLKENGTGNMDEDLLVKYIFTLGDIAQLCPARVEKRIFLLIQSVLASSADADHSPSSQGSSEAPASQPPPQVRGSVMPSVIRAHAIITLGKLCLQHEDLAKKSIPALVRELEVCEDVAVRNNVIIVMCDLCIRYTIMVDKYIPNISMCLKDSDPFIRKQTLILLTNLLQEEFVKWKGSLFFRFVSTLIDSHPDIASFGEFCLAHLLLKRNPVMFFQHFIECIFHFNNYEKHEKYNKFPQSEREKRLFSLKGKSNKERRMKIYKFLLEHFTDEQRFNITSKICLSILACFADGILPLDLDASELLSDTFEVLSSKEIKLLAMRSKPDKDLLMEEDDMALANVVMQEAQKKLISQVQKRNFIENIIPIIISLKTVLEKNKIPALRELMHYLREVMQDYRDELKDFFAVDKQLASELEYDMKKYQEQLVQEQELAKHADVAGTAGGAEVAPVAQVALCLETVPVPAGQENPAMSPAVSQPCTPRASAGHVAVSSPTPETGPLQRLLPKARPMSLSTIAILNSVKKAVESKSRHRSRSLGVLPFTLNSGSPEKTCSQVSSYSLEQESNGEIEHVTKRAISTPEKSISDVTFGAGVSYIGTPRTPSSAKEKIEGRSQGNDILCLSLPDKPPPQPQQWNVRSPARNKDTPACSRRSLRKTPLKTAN

Regarding NCAPD3 (UniProt P42695), the log2 fold change is 0.023 with erlotinib; 0.021 in experiment [1]; -0.012 in experiment [2]; 0.006 in experiment [3]; -0.003 in [4]; 0.012 in experiment [5]. Also, the log2 fold change was -0.043 in experiment [6]; -0.004 in experiment [7]; 0.042 in experiment [8]; 0.03 in the experiment with IRAK-1-4 Inhibitor I; 0.001 with ibrutinib; -0.017 in [9]. The log2 fold change with ralimetinib was 0.043; in [10], -0.019; in experiment [11], -0.008; in experiment [12], 0.007; in [13], -0.024; in [14] it was -0.012. For the same target, the log2 fold change in experiment [15] is 0.036; in [16], -0.012.

Take NUDT5 (UniProt Q9UKK9): the log2 fold change with erlotinib is -0.013; in experiment [1], -0.051; in experiment [2] it was 0.046; in [3], 0.027; in experiment [4], -0.001; in [5], -0.002. Moreover, the log2 fold change is -0.023 in [6]; -0.026 in [7]; 0.014 in experiment [8]; 0.005 with IRAK-1-4 Inhibitor I; 0.059 with ibrutinib; -0.008 in experiment [9]. The log2 fold change in the experiment with ralimetinib was -0.047; in experiment [10], -0.05; in [11] it was -0.047; in experiment [12], -0.007; in experiment [13], -0.002; in experiment [14] it was 0.006. Besides, the values for the log2 fold change in experiment [15] and in [16] were -0.014 and -0.042, respectively.

Consider MYO1C (UniProt O00159), for which the log2 fold change in the experiment with erlotinib was -0.002; in [1] it was -0.005; in experiment [2], 0.003; in experiment [3], 0.017; in experiment [4], 0.006; in [5] it was 0.047. The log2 fold change in experiment [6] is -0.003; in experiment [7] it was -0.021; in experiment [8], -0.032; with IRAK-1-4 Inhibitor I, -0.055; with ibrutinib, 0.037; in experiment [9], 0.031. In addition, the log2 fold change was 0.075 in the experiment with ralimetinib; -0.032 in experiment [10]; -0.009 in [11]; -0.03 in experiment [12]; 0.017 in experiment [13]; -0.292 (active) in experiment [14]. For the same target, the log2 fold change in experiment [15] is 0.021; in experiment [16] it was 0.06.

Turning to PAK1 (UniProt Q13153), the log2 fold change is 0.043 in the experiment with erlotinib; 0.018 in experiment [1]; 0.01 in experiment [2]; -0.017 in experiment [3]; 0.01 in experiment [4]; -0.014 in experiment [5]. Further, the log2 fold change in experiment [6] was 0.018; in [7], 0.028; in experiment [8] it was 0.041; in the experiment with IRAK-1-4 Inhibitor I it was -0.007; with ibrutinib it was 0.067; in [9] it was -0.011. The log2 fold change is 0.001 with ralimetinib; 0.004 in experiment [10]; -0.108 in [11]; -0.003 in [12]; -0.018 in experiment [13]; 0.041 in experiment [14]. In addition, the log2 fold change in experiment [15] was 0.008; in experiment [16], 0.009.

In the case of MYO1D (UniProt O94832), the log2 fold change in the experiment with erlotinib is 0.01; in experiment [1] it was -0.064; in experiment [2], -0.022; in experiment [3], 0.004; in [4], 0.006; in experiment [5], 0.01. Besides, the log2 fold change in [6] is -0.083; in experiment [7], 0.015; in experiment [8], 0.031; in the experiment with IRAK-1-4 Inhibitor I it was -0.027; in the experiment with ibrutinib, -0.016; in [9], -0.012. In addition, the log2 fold change with ralimetinib was 0.04; in experiment [10] it was 0.003; in experiment [11], 0.018; in experiment [12] it was -0.021; in [13], -0.009; in experiment [14], -0.014. The log2 fold change in experiment [15] is 0.01; in [16], 0.031.

Turning to OSBPL3 isoform 2 (UniProt Q9H4L5), the log2 fold change with erlotinib is 0.292; in [1], 0.206; in experiment [2] it was 0.038; in [3], 0.079; in experiment [4] it was -0.04; in experiment [5], 0.189. The log2 fold change in experiment [6] was 0.135; in experiment [7] it was -0.001; in experiment [8] it was -0.018; with IRAK-1-4 Inhibitor I it was -0.183; with ibrutinib, 0.031; in experiment [9], -0.007. In addition, the log2 fold change was 0.019 with ralimetinib; 0.004 in experiment [10]; -0.033 in experiment [11]; 0.018 in experiment [12]; 0.02 in experiment [13]; 0.015 in experiment [14]. Moreover, the log2 fold change was 0.057 in experiment [15] and -0.016 in [16].

For NUB1 (UniProt Q9Y5A7), the log2 fold change with erlotinib was 0.049; in experiment [1] it was 0.055; in experiment [2] it was -0.003; in experiment [3], -0.015; in experiment [4] it was 0.002; in experiment [5], 0.054. For the same target, the log2 fold change is 0.023 in experiment [6]; -0.022 in [7]; -0.023 in experiment [8]; -0.02 in the experiment with IRAK-1-4 Inhibitor I; -0.001 in the experiment with ibrutinib; 0.022 in experiment [9]. The log2 fold change in the experiment with ralimetinib was -0.003; in [10] it was 0.018; in [11] it was -0.027; in experiment [12], 0.014; in [13], -0.009; in experiment [14], -0.028. In addition, the log2 fold change in experiment [15] was 0.008; in [16], 0.02.
